Several values for one entry are separate records, joined by “and”; a condition that tells them apart may be missing. Identical values can stand only once. Records with an inconclusive call do not appear. Activity calls are given as the source filed them.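 Rule for the calls, unless noted: active = compounds whose cell count with miR-34 switched on is under 0.7 times the count with it off; inactive = the rest.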
What was measured:
[1] = growth inhibition of BT084 medulloblastoma cells, cell-based, ICGC_MB145, cisplatin and BGB IC40 combos (AID 1671461); details: drug combinations, stronger effect = higher value;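 note: cells exposed to drugs for 96 hours; 0% = vehicle DMSO and 100% = high DMSO full killing control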
[2] = growth inhibition of RCMB18 medulloblastoma cells, cell-based, cisplatin and BGB IC40 combos (AID 1671462; in the data active = inhibition above about 80%;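 note: cells exposed to compound for four days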); details: stronger effect = higher value
[3] = growth inhibition of CRL1545 osteosarcoma cells, cell-based, cisplatin and BGB IC20 combos (AID 1671464; in the data active = inhibition above about 80%;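 note: cells exposed to compound for 96 hours before readout; 0% = vehicle DMSO and 100% = high DMSO killing control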); details: stronger effect = higher value
[4] = circadian clock period modulators, cell-based, LOPAC library, luminescence reporter (AID 2774; call rule not given here;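 note: values are relative to mean of DMSO wells on each plate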); details: circadian reporter cells, at 7 µM, actives lie on both sides
[5] = test system: Hepatitis C virus NS3 helicase; test: HCV NS3 helicase inhibitors, primary screen, biochemical, fluorescence polarization, LOPAC1280 library (AID 687035; in the data active = inhibition above about 37%); details: Purified HCV NS3 helicase, Cy5-dT15 ssDNA binding fluorescence polarization; stronger effect = higher value; concentration not given here
[6] = Cy5 fluorescence quenching or enhancement artefacts, artefact control for HCV NS3 helicase inhibitor project, biochemical, LOPAC1280 (AID 687037; call rule not given here); details: Cy5-DNA-NS3h complex fluorescence interference counterscreen
[7] = sensitizers of A549 cells to miR-34 induction, primary screen, imaging, A549 dox-inducible miR-34, nuclei and caspase counts (AID 1347080); details: A549 miR-34 inducible, Hoechst nuclei count, 48 h
[8] = viability rescue of complex I mutant cybrids, primary screen, cell-based, galactose medium, ATP luminescence (AID 1645843;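 active = z-score of at least 1.8 in each of two replicates, scored against plate mean and spread of sample wells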;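 note: positive z means more ATP and so rescue of galactose-driven cybrid death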); details: complex I mutant cybrid cells, 72 h, stronger effect = higher value
[9] = hESC survival regulators, cell-based (AID 493140; call rule not given here;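 note: cells exposed to compounds for four days before counting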); details: human embryonic stem cell survival screen; stronger effect = higher value
[10] = target: ATP-dependent translocase ABCB1 (Homo sapiens) (UniProt P08183); test: MDR1 (ABCB1) efflux transporter inhibition, cell-based (AID 377; in the data active = fluorescence slope change above about 50%); details: MDR1-expressing cells, fluorescent substrate accumulation slope; stronger effect = higher value; concentration not given here
[11] = liver-stage malaria parasite growth inhibition, primary screen, cell-based, HepG2, luciferase luminescence, HepG2 viability (AID 624349; in the data active = parasite load remaining mostly below about 12%, no sharp cut-off; inactive = mostly above about 10%;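 note: 100% = mean of DMSO negative control wells on the same plate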); details: P. berghei liver stage in HepG2, luciferase luminescence, concentration not given here; parasite load remaining: stronger effect = lower value; viability: measured here: HepG2 viability without parasites
[12] = stronger effect = lower value, cell number ratio, induced over uninduced
[13] = measured here: relative caspase fold change +Dox/-Dox
[14] = measured here: total cells with miR-34 induction, stronger effect = lower value
[15] = measured here: total cells without miR-34 induction

Sequence of ATP-dependent translocase ABCB1 (Homo sapiens) (P08183 whole entry, looked up): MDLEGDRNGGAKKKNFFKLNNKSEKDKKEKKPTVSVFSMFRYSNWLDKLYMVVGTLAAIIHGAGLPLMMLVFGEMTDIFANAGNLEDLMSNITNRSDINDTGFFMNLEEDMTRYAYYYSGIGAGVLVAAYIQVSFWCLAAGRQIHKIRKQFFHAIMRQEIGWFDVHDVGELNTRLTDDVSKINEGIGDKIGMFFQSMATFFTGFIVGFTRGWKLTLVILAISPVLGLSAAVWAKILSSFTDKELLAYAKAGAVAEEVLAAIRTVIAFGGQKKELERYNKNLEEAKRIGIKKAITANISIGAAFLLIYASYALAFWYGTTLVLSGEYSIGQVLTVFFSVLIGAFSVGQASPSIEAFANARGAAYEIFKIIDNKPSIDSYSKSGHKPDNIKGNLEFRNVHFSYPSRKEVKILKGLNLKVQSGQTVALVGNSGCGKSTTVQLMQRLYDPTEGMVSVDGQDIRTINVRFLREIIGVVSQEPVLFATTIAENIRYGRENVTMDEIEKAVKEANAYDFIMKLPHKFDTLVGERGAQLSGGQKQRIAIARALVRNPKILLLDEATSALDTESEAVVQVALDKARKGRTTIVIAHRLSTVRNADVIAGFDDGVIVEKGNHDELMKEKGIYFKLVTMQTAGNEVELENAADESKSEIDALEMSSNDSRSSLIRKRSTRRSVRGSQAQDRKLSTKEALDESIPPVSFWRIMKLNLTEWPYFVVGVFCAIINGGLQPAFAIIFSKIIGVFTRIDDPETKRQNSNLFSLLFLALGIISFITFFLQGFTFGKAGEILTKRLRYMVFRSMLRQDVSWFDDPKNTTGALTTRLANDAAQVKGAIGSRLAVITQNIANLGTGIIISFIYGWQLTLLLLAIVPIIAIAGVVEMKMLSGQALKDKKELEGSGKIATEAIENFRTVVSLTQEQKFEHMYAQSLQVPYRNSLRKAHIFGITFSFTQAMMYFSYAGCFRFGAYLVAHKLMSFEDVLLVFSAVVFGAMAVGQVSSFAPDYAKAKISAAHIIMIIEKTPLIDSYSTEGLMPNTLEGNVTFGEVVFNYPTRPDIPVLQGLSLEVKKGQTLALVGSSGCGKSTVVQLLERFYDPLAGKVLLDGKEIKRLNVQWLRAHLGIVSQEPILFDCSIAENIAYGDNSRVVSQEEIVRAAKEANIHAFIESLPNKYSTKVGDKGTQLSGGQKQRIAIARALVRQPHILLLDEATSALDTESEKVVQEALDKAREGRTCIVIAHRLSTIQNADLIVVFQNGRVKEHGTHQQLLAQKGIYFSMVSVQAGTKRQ

With `COc1c(N2CC3CCCNC3C2)c(F)cc2c(=O)c(C(=O)O)cn(C3CC3)c12` (stereo not given) the inhibition ([1]; cisplatin combination, at 5 µM) was -18.8% and -23%, the inhibition ([1]; measured here: BGB IC40 combination 0.05 uM, at 0.05 µM) was -35.2% and -12.7% and the inhibition ([1]; single agent, at 5 µM) was -4.05% and -7.99%. The inhibition ([2]; at 0.5 µM) was -5.76% (inactive) and -15.1% (inactive), the inhibition ([2]; cisplatin combo, at 5 µM) was -131% and -3.44% and the inhibition ([2]; measured here: BGB IC40 combination, at 0.05 µM) was 9.3% and -24.7%. The inhibition ([2]; measured here: combination with cisplatin, at 0.5 µM) was -0.114% and -16.6%, the inhibition ([2]; single agent, at 5 µM) was -15% and -12.8% and the inhibition ([3]; at 0.5 µM) was 10.4% (inactive) and -25.5% (inactive). For the same compound, the inhibition ([3]; measured here: with BGB IC20 combination, at 0.5 µM) was 13% and -1.64%, the inhibition ([3]; measured here: with cisplatin IC20 combination, at 0.5 µM) was 7.59% and -37.4% and the inhibition ([3]; single agent, at 0.05 µM) was -39.6% and 17%. For the same compound, the inhibition ([3]; single agent, at 5 µM) was -7.8% and 21.6%.

In the case of `NC(N)=[N+]1CCc2ccccc2C1`, the period change [4] is reported as -0.15 h (inactive), the inhibition [5] is reported as -1% (inactive) and the fluorescence ratio (interference) [6] is reported as 1.1 (inactive). For the same compound, the fold change [7, 12] was 1.01 (inactive), the fold change [7, 13] was 1.06 and the cell count [7, 14] was 8570. For the same compound, the cell count [7, 15] was 8500 and the z-score [8] was -0.075 (inactive).

In the case of `Cc1nc(N=Nc2cc(S(=O)(=O)O)c3cc([N+](=O)[O-])cc(S(=O)(=O)O)c3c2)c(COP(=O)(O)O)c(C=O)c1O`, the period change [4] is reported as -0.275 h (inactive), the inhibition [5] is reported as 58% (active) and the fluorescence ratio (interference) [6] is reported as 0.8 (active). For the same compound, the fold change [7, 12] was 1.02 (inactive), the fold change [7, 13] was 1.61 and the cell count [7, 14] was 10500. For the same compound, the cell count [7, 15] was 10300 and the z-score [8] was 1.9 (active).

For `CCCCCCCCCCCCCCC(F)C(=O)O` (stereo not given), the survival [9] was 81.6 (inactive), the fold change [7, 12] was 0.989 (inactive) and 1.01 (inactive) and the fold change [7, 13] was 1.15 and 0.824. The cell count [7, 14] was 6040 and 6340 and the cell count [7, 15] was 6110 and 6280.

With `CCCCCCCCCCCCCCCC(=O)OCC(COP(=O)(O)O)OC(=O)CCCCCCCCCCCCCCC` (stereo not given) the survival [9] was 95.5 (inactive), the fold change [7, 12] was 0.922 (inactive) and the fold change [7, 13] was 1.21. It also gave a cell count [7, 14] of 5850 and a cell count [7, 15] of 6340.

For `CCCCCCCC/C=C\CCCCCCCC(=O)OC[C@@H](O)COP(=O)(O)O`, the survival [9] was 57.2 (inactive), the fold change [7, 12] was 0.957 (inactive) and 0.893 (inactive) and the fold change [7, 13] was 1.42 and 0.522. The cell count [7, 14] was 6370 and 5350 and the cell count [7, 15] was 6660 and 5990.

With `c1ccc2c(c1)CCCc1cc(NCCN3CCOCC3)nnc1-2` the fluorescence slope change [10] was 77.5% (active), the survival [9] was 2.75 (inactive) and the parasite load remaining [11] was 74.6% (inactive) and 80.6% (inactive). For the same compound, the viability [11] was 105% and 79%, the fold change [7, 12] was 0.801 (inactive) and the fold change [7, 13] was 2.12. It also gave a cell count [7, 14] of 7290 and a cell count [7, 15] of 9100.

With `CCCCC[C@H](O)/C=C/[C@@H]1[C@@H](CCCCCCC(=O)O)[C@@H](O)C[C@H]1O` the survival [9] was 96.8 (inactive), the fold change [7, 12] was 0.91 (inactive) and 0.991 (inactive) and the fold change [7, 13] was 1.19 and 1.15. For the same compound, the cell count [7, 14] was 5960 and 6030 and the cell count [7, 15] was 6550 and 6090.

In the case of `CCCCC/C=C\C[C@@H](O)/C=C/C=C/C=C\[C@@H](O)CCCC(=O)O`, the survival [9] is reported as 102 (inactive), the fold change [7, 12] is reported as 0.993 (inactive) and the fold change [7, 13] is reported as 1.34. The cell count [7, 14] was 6200 and the cell count [7, 15] was 6240.

For `O=C1C=CC(=O)c2c1ccc1c2ccc2ccccc21`, the fluorescence slope change [10] was 25.9% (inactive), the survival [9] was 5.83 (inactive) and the parasite load remaining [11] was 14.2% (inactive) and 61.1% (inactive). For the same compound, the viability [11] was 64.9% and 72.9%, the fold change [7, 12] was 0.87 (inactive) and the fold change [7, 13] was 1.13. It also gave a cell count [7, 14] of 7950 and a cell count [7, 15] of 9140.

In the case of `CCCCC(C)(O)C/C=C/[C@H]1[C@H](O)CC(=O)[C@@H]1CCCCCCC(=O)O` (stereo not given in full), the survival [9] is reported as 92.9 (inactive), the fold change [7, 12] is reported as 0.933 (inactive) and 0.881 (inactive) and the fold change [7, 13] is reported as 1.28 and 1.98. For the same compound, the cell count [7, 14] was 6180 and 5400 and the cell count [7, 15] was 6620 and 6130.
